Tau fibril ThT = tau fibrillization inhibition (ThT binding); P10636; 270,000 tested, 2.1% active; Potency, µM (doses to about 57.4 µM), actives largely listed as inhibitors; recombinant tau K18 P301L, heparin-induced fibrillization, ThT fluorescence; further: nearly all actives have a fitted effect of over 55% in size
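Tau K18 P301L fragment (15 uM unlabeled plus 0.24 uM Alexa 594-labeled) in 100 mM sodium acetate pH 7 with compound, fibrillization induced by 20 uM heparin for 6 hr at 37 C. Thioflavin T (30 uM) added, fluorescence read after 1 hr (ex 450, em 510 nm).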
RORg inh = inhibitors of mouse ROR gamma transcriptional activity. P51450. Drosophila S2 Gal4-RORgamma UAS-luciferase reporter, 20 h. Potency, µM (highest dose often 53.6 µM), actives largely listed as inhibitors. 310,000 tested, 5.4% active. AID 2551; further: nearly all actives have a fitted effect of over 60% in size
Target sequence (P51450 whole entry, looked up, the tested form may be a part): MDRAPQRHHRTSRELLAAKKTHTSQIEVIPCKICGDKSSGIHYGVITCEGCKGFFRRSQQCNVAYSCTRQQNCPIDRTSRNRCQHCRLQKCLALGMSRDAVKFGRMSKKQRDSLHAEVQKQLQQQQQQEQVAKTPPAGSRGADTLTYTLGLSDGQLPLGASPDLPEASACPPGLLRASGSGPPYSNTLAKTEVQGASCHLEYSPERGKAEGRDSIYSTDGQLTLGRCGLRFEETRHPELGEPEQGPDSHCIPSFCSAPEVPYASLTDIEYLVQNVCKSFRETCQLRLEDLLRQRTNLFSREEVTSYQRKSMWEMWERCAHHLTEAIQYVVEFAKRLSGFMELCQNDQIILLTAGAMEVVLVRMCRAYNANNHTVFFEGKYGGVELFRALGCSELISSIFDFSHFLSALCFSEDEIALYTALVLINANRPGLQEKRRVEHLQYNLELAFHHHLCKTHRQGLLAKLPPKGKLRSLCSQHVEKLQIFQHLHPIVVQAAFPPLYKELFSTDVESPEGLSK
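Using a luciferase readout, inhibitors were identified by reduced reporter activity in Drosophila cells coexpressing a copper-inducible Gal4–ROR gamma fusion and UAS-driven Photinus luciferase, incubated 20 hr after 700 uM copper sulfate.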
Tau fluor cs = counter-screen for tau fibril formation inhibitors. AID 1463. Potency, µM (doses to about 57.7 µM). 280,000 tested, 0.93% active. tau K18 P301L Alexa594 fluorescence, heparin fibrillization; further: nearly all actives have a fitted effect of over 55% in size
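Human tau K18 P301L (15 uM unlabeled, 0.24 uM Alexa 594-labeled) in 100 mM sodium acetate pH 7 with 20 uM heparin, 6 hr at 37 C. ThT 30 uM added, 1 hr ambient; Alexa 594 FP and total fluorescence read at 555/632 nm.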
Tau FP inhib = blocks human tau fibril formation measured by polarization. P10636. K18 P301L tau heparin fibrillization, Alexa594 FP, 6 h. Potency, µM (series often up to 57.7 µM), usual class: inhibitors. 280,000 tested, 0.39% active; further: nearly all actives have a fitted effect of over 55% in size
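Compound effects on tau fibrillization are measured by Alexa 594 fluorescence polarization (ex 555, em 632 nm). K18 P301L tau is used at 15 uM with 0.24 uM labeled tracer, and 20 uM heparin induces aggregation over 6 hr at 37 C.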
VP16 counter = counter-screen for ROR gamma inhibitors: Gal4-VP16 reporter; 310,000 tested, 3.5% active; Potency, µM (series often up to 53.6 µM), hits mostly inhibitors; Drosophila S2 Gal4-VP16 UAS-luciferase, luminescence, 20 h;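 further: Gal4-VP16 expression switched on by copper sulfate through the metallothionein promoter; nearly all actives have a fitted effect of over 50% in size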
Of the large screens only hits and unclear results are named; the others gave an inactive call; ! = a repeat was not active; [ ] = another dose, or the depositor's remark. An excerpt weighted towards active compounds, which were near 7.3% of everything screened. The call rests on the fitted dose curve; in most records, active means well fitted curve in the direction sought with a large enough effect; inconclusive means small, poorly fitted or top-dose-only effect, or another doubt; inactive means no such curve, though single readings can be large; an effect the other way counts as inactive or inconclusive.

NC(N)=Nc1ccc2[nH]c3c(c2c1)C[C@]1(O)[C@@H]2Cc4ccc(O)c5c4[C@]1(CCN2CC1CC1)[C@@H]3O5	none
CCOP(=O)(OCC)C(=Cc1cc(C(C)(C)C)c(O)c(C(C)(C)C)c1)P(=O)(OCC)OCC	RORg inh inconclusive (no result: Tau fibril ThT, Tau fluor cs, Tau FP inhib)
CCN1CCN(CC(c2ccccc2)c2ccccc2)CC1	RORg inh 20µM (no result: Tau fibril ThT, Tau fluor cs, Tau FP inhib)
c1ccc(Nc2ccc(Nc3ccccc3)cc2)cc1	none (no result: Tau fibril ThT, Tau fluor cs, Tau FP inhib)
CCOc1ccc(-c2nc3ccc(-c4nc5ccc(N6CCN(C)CC6)cc5[nH]4)cc3[nH]2)cc1	Tau fibril ThT 2.8µM, RORg inh 2.2µM, Tau fluor cs inconclusive, VP16 counter inconclusive
CC[C@@H](CO)NC(=O)[C@@H]1C=C2c3cccc4c3c(cn4C)C[C@H]2N(C)C1	Tau fibril ThT 25.1µM!, RORg inh 17.8µM!, Tau fluor cs inconclusive, Tau FP inhib inconclusive, VP16 counter inconclusive
COC(=O)C1C(c2ccccc2)C2C(=O)c3c(OC)cc(OC)cc3O[C@@]12c1ccc(OC)cc1 (some centres not stated)	none
CN(C(=O)Oc1ccc(Cl)c2cccnc12)c1ccccc1	RORg inh inconclusive
Cn1c(=O)c2c(nc(N/N=C/c3c(O)n(C4CCCCC4)c(=S)[nH]c3=O)n2C)n(C)c1=O	Tau fibril ThT 16µM, RORg inh inconclusive, Tau fluor cs inconclusive, Tau FP inhib inconclusive
COc1ccc(CCNCc2ccc3c(c2)n(C)c(=O)n3C)cc1	none (no result: RORg inh, VP16 counter)
ClCC(Cl)Cl	none (no result: Tau fibril ThT, Tau fluor cs, Tau FP inhib)
CC(C)Br	none (no result: Tau fibril ThT, Tau fluor cs, Tau FP inhib)
CC(C)CN(CC(C)C)c1ccc(C=C2C(=O)NC(=S)NC2=O)cc1[N+](=O)[O-]	Tau fibril ThT 25µM, Tau fluor cs inconclusive, Tau FP inhib inconclusive
Cc1ccc(-n2sc3ccccc3c2=O)cc1	Tau fibril ThT 32µM, RORg inh 5µM, Tau FP inhib inconclusive, VP16 counter 1.6µM
S=c1[nH]nc(-c2ccccc2)n1C1C=CCCC1 (configuration not stated)	VP16 counter 2.8µM
Cc1ccsc1/C=N/NC(=O)c1cccc(S(=O)(=O)Nc2ccccc2Cl)c1	Tau fibril ThT inconclusive, RORg inh 2.5µM, Tau fluor cs inconclusive, Tau FP inhib inconclusive, VP16 counter 3.2µM
COc1ccc2c(c1)CCC1[C@@H]2CCC2(C)[C@@H](NCCCCCCN3C(=O)C=CC3=O)CC[C@@H]12 (some centres not stated)	Tau fibril ThT inconclusive
C=CCNC(=S)Nc1ccc(OC(=O)Nc2ccc(Cl)c(Cl)c2)cc1	Tau fibril ThT inconclusive, Tau fluor cs inconclusive, Tau FP inhib 16µM
CCC(CO)NC(=O)C1C=C2c3cccc4[nH]cc(c34)CC2N(C)C1 (configuration not stated)	none
COc1ccc2cc1Oc1ccc(cc1)CC1c3cc(c(OC)cc3CCN1C)Oc1c(OC)c(OC)cc3c1C(C2)N(C)CC3 (configuration not stated)	RORg inh inconclusive, VP16 counter inconclusive
Clc1ccc(-c2nc3ccc(Cl)cn3c2CN2CCCCC2)cc1	RORg inh 5µM (no result: Tau fibril ThT, Tau fluor cs, Tau FP inhib)
COc1ccc(-n2nc(C(=O)NCC(=O)N3CCC4(CC3)OCCO4)c3ccccc3c2=O)cc1OC	RORg inh 16µM, VP16 counter inconclusive (no result: Tau fibril ThT, Tau fluor cs, Tau FP inhib)
CC1COC2=C1C(=O)C(=O)c1c2ccc2c1CCCC2(C)C (configuration not stated)	Tau fibril ThT 12.6µM, Tau fluor cs inconclusive, Tau FP inhib inconclusive
O=C=NCCCCN=C=O	none (no result: Tau fibril ThT, Tau fluor cs, Tau FP inhib)
CC(=O)CC(c1ccc(O)cc1)c1c(O)c2ccccc2oc1=O (configuration not stated)	none (no result: Tau fibril ThT, Tau fluor cs, Tau FP inhib)
C=C(C)CCl	none (no result: Tau fibril ThT, Tau fluor cs, Tau FP inhib)
Cc1ccc(S(=O)(=O)c2nnn3c2nc(N2CCC(C(N)=O)CC2)c2cc(Cl)ccc23)cc1C	Tau fibril ThT inconclusive, Tau fluor cs inconclusive (no result: RORg inh, VP16 counter)
COc1cc2c(cc1/C=C/[N+](=O)[O-])OCO2	Tau fibril ThT inconclusive, RORg inh 7.9µM, VP16 counter inconclusive
COC(=O)[C@@H]1[C@@H](O)[C@@]2(O)c3c(OC)cc(OC)cc3O[C@@]2(c2ccc(OC)cc2)[C@H]1c1ccccc1	RORg inh 0.4µM, VP16 counter 0.1µM
CC(C)c1cccc(C(C)C)c1OCCn1ccnc1	RORg inh 22.4µM, VP16 counter inconclusive
Cc1cc([N+](=O)[O-])c2ccccc2[n+]1[O-]	Tau fibril ThT inconclusive, RORg inh inconclusive, VP16 counter 3.5µM
CC(=O)OC[C@H](N)C(=O)c1ccccc1	none
COC(=O)C1=CO[C@@H](C)[C@@H]2CN3CCc4c([nH]c5cc(OC)ccc45)[C@@H]3C[C@H]12	Tau fibril ThT 22µM, Tau fluor cs inconclusive
CCC(C(=O)O)C1CCC(C)C(C(C)C(O)C(C)C(=O)C(CC)C2OC3(C=CC(O)[C@@]4(CC[C@](C)(C5CC[C@@](O)(CC)C(C)O5)O4)O3)C(C)CC2C)O1 (some centres not stated)	RORg inh 1.78µM, VP16 counter 2.24µM

From PubChem BioAssay
